Laboratory results published in article PMC8384837, “Expanding the binding specificity for RNA recognition by a PUF domain”.
Changes are numbered by the printed parent chain.

What was measured:
Test in all cases: yeast three-hybrid, YBZ-1, SC-Leu-His + 0.5 mM 3-AT, 4 days
Conditions in all cases: tags: N-Gal4 AD-HA kept; label: inside an RPR1-promoter hybrid RNA with tandem MS2 sites; ssRNA
PUM1 PUF domain R6-TWT = target: T1, PUM1 PUF domain R6-TWT (Homo sapiens, UniProt Q14671 828-1176, N1043T;Y1044W;Q1047T)
T1 sequence: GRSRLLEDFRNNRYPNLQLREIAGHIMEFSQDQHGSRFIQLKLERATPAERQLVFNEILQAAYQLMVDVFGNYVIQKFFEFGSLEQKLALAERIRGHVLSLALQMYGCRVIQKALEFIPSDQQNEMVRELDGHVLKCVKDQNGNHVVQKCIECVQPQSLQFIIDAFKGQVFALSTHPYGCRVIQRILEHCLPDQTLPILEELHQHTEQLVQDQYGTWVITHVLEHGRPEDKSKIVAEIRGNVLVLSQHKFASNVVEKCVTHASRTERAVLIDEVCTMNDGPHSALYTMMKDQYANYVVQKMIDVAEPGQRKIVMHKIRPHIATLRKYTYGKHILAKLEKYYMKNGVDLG
Summary of the method: (§1)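 Pumilio-1 PUF domain libraries, randomized (NNK) at the three base-contacting residues of each repeat, were co-expressed with matching RNA elements from a centromeric plasmid in strain YBZ-1 (LexA–MS2 coat fusion, HIS3 reporter). Transformants were plated on SC-Leu (input) and SC-Leu-His + 0.5 mM 3-AT (selection) for four days, and repeat regions were PCR-amplified and Illumina-sequenced. The interaction score is the log2 change in variant frequency from input to selection, with pseudocount 1 where absent.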

PUM1 PUF domain R6-CWV = target: T2, PUM1 PUF domain R6-CWV (Homo sapiens, UniProt Q14671 828-1176, N1043C;Y1044W;Q1047V)
T2 sequence: T1 sequence with T216C, T220V
Summary of the method: as §1

PUM1 PUF domain R6-FWG = target: T3, PUM1 PUF domain R6-FWG (Homo sapiens, UniProt Q14671 828-1176, N1043F;Y1044W;Q1047G)
T3 sequence: T1 sequence with T216F, T220G
Summary of the method: as §1

PUM1 PUF domain R5-KGK = PUM1 PUF domain R5-KGK (Homo sapiens, UniProt Q14671 828-1176, C1007K;R1008G;Q1011K)
Summary of the method: as §1

PUM1 PUF domain R5-KFR = PUM1 PUF domain R5-KFR (Homo sapiens, UniProt Q14671 828-1176, C1007K;R1008F;Q1011R)
Summary of the method: as §1

PUM1 PUF domain R1-RRC = PUM1 PUF domain R1-RRC (Homo sapiens, UniProt Q14671 828-1176, S863R;Q867C)
Summary of the method: as §1

PUM1 PUF domain R4-SNA = PUM1 PUF domain R4-SNA (Homo sapiens, UniProt Q14671 828-1176, N971S;H972N;Q975A)
Summary of the method: as §1

PUM1 PUF domain R5-RHL = PUM1 PUF domain R5-RHL (Homo sapiens, UniProt Q14671 828-1176, C1007R;R1008H;Q1011L)
Summary of the method: as §1

PUM1 PUF domain R5-HRE = PUM1 PUF domain R5-HRE (Homo sapiens, UniProt Q14671 828-1176, C1007H;Q1011E)
Summary of the method: as §1

PUM1 PUF domain R8-RRS = PUM1 PUF domain R8-RRS (Homo sapiens, UniProt Q14671 828-1176, N1122R;Y1123R;Q1126S)
Summary of the method: as §1

PUM1 PUF domain R6-CWW = target: T4, PUM1 PUF domain R6-CWW (Homo sapiens, UniProt Q14671 828-1176, N1043C;Y1044W;Q1047W)
T4 sequence: T1 sequence with T216C, T220W
Summary of the method: as §1

PUM1 PUF domain R8-ARR = PUM1 PUF domain R8-ARR (Homo sapiens, UniProt Q14671 828-1176, N1122A;Y1123R;Q1126R)
Summary of the method: as §1

PUM1 PUF domain R5-DYD = PUM1 PUF domain R5-DYD (Homo sapiens, UniProt Q14671 828-1176, C1007D;R1008Y;Q1011D)
Summary of the method: as §1

PUM1 PUF domain R7-KCQ = PUM1 PUF domain R7-KCQ (Homo sapiens, UniProt Q14671 828-1176, S1079K;N1080C;E1083Q)
Summary of the method: as §1

PUM1 PUF domain R7-ENS = PUM1 PUF domain R7-ENS (Homo sapiens, UniProt Q14671 828-1176, S1079E;E1083S)
Summary of the method: as §1

PUM1 PUF domain R6-RRK = target: T5, PUM1 PUF domain R6-RRK (Homo sapiens, UniProt Q14671 828-1176, N1043R;Y1044R;Q1047K)
T5 sequence: T1 sequence with T216R, W217R, T220K
Summary of the method: as §1

PUM1 PUF domain R6-PFE = target: T6, PUM1 PUF domain R6-PFE (Homo sapiens, UniProt Q14671 828-1176, N1043P;Y1044F;Q1047E)
T6 sequence: T1 sequence with T216P, W217F, T220E
Summary of the method: as §1

PUM1 PUF domain R3-WWD = PUM1 PUF domain R3-WWD (Homo sapiens, UniProt Q14671 828-1176, C935W;R936W;Q939D)
Summary of the method: as §1

PUM1 PUF domain R4-QFL = PUM1 PUF domain R4-QFL (Homo sapiens, UniProt Q14671 828-1176, N971Q;H972F;Q975L)
Summary of the method: as §1

PUM1 PUF domain R5-KSI = PUM1 PUF domain R5-KSI (Homo sapiens, UniProt Q14671 828-1176, C1007K;R1008S;Q1011I)
Summary of the method: as §1

In the case of “GGCUAGAACUAGUGGAUCCCCCGGCGCCCGGCGGCUCGAGCCCGGGUAAGUGAAAAUAGUCUGCAUGCCGCCGGGCGCCAUGCCUGCAGGUCGACUCUAGAAAACAUG”, the binding signal (PUM1 PUF domain R6-TWT) is reported as 4.15 log2 enrichment (interaction score), the binding signal (PUM1 PUF domain R6-CWV) is reported as 1.98 log2 enrichment (interaction score) and the binding signal (PUM1 PUF domain R6-FWG) is reported as 2.45 log2 enrichment (interaction score).
With “GGCUAGAACUAGUGGAUCCCCCGGCGCCCGGCGGCUCGAGCCCGGGUAAGUGUUAAUAGUCUGCAUGCCGCCGGGCGCCAUGCCUGCAGGUCGACUCUAGAAAACAUG” the binding signal (PUM1 PUF domain R5-KGK) was 1.81 log2 enrichment (interaction score) and the binding signal (PUM1 PUF domain R5-KFR) was 4.62 log2 enrichment (interaction score).
With “GGCUAGAACUAGUGGAUCCCCCGGCGCCCGGCGGCUCGAGCCCGGGUAAGUGUAAAUUGUCUGCAUGCCGCCGGGCGCCAUGCCUGCAGGUCGACUCUAGAAAACAUG” the binding signal (PUM1 PUF domain R1-RRC) was 2.93 log2 enrichment (interaction score).
For “GGCUAGAACUAGUGGAUCCCCCGGCGCCCGGCGGCUCGAGCCCGGGUAAGUGUACAUAGUCUGCAUGCCGCCGGGCGCCAUGCCUGCAGGUCGACUCUAGAAAACAUG”, the binding signal (PUM1 PUF domain R4-SNA) was 3.14 log2 enrichment (interaction score).
For “GGCUAGAACUAGUGGAUCCCCCGGCGCCCGGCGGCUCGAGCCCGGGUAAGUGUAAAUAGUCUGCAUGCCGCCGGGCGCCAUGCCUGCAGGUCGACUCUAGAAAACAUG”, the binding signal (PUM1 PUF domain R5-RHL) was 3.44 log2 enrichment (interaction score), the binding signal (PUM1 PUF domain R6-TWT) was 1.62 log2 enrichment (interaction score) and the binding signal (PUM1 PUF domain R5-HRE) was 2.59 log2 enrichment (interaction score). The binding signal (PUM1 PUF domain R5-KGK) was 1.56 log2 enrichment (interaction score), the binding signal (PUM1 PUF domain R8-RRS) was 1.39 log2 enrichment (interaction score) and the binding signal (PUM1 PUF domain R6-CWV) was 3.39 log2 enrichment (interaction score). For the same sequence, the binding signal (PUM1 PUF domain R6-CWW) was 3.56 log2 enrichment (interaction score), the binding signal (PUM1 PUF domain R8-ARR) was 1.18 log2 enrichment (interaction score) and the binding signal (PUM1 PUF domain R5-KFR) was 4.71 log2 enrichment (interaction score). The binding signal (PUM1 PUF domain R5-DYD) was 1.97 log2 enrichment (interaction score), the binding signal (PUM1 PUF domain R4-SNA) was 1.52 log2 enrichment (interaction score) and the binding signal (PUM1 PUF domain R6-FWG) was 3.61 log2 enrichment (interaction score).
“GGCUAGAACUAGUGGAUCCCCCGGCGCCCGGCGGCUCGAGCCCGGGUAAGUUUAAAUAGUCUGCAUGCCGCCGGGCGCCAUGCCUGCAGGUCGACUCUAGAAAACAUG” was tested, and the binding signal (PUM1 PUF domain R7-KCQ) was 2.98 log2 enrichment (interaction score) and the binding signal (PUM1 PUF domain R7-ENS) was 4.45 log2 enrichment (interaction score).
For “GGCUAGAACUAGUGGAUCCCCCGGCGCCCGGCGGCUCGAGCCCGGGUAAGUGUAAAUCGUCUGCAUGCCGCCGGGCGCCAUGCCUGCAGGUCGACUCUAGAAAACAUG”, the binding signal (PUM1 PUF domain R1-RRC) was 2.87 log2 enrichment (interaction score).
For “GGCUAGAACUAGUGGAUCCCCCGGCGCCCGGCGGCUCGAGCCCGGGUAAGCGUAAAUAGUCUGCAUGCCGCCGGGCGCCAUGCCUGCAGGUCGACUCUAGAAAACAUG”, the binding signal (PUM1 PUF domain R8-RRS) was 3.27 log2 enrichment (interaction score) and the binding signal (PUM1 PUF domain R8-ARR) was 2.33 log2 enrichment (interaction score).
In the case of “GGCUAGAACUAGUGGAUCCCCCGGCGCCCGGCGGCUCGAGCCCGGGUAAGUGCAAAUAGUCUGCAUGCCGCCGGGCGCCAUGCCUGCAGGUCGACUCUAGAAAACAUG”, the binding signal (PUM1 PUF domain R6-RRK) is reported as 4.5 log2 enrichment (interaction score).
With “GGCUAGAACUAGUGGAUCCCCCGGCGCCCGGCGGCUCGAGCCCGGGUAAGUCUAAAUAGUCUGCAUGCCGCCGGGCGCCAUGCCUGCAGGUCGACUCUAGAAAACAUG” the binding signal (PUM1 PUF domain R7-KCQ) was 4.46 log2 enrichment (interaction score).
For “GGCUAGAACUAGUGGAUCCCCCGGCGCCCGGCGGCUCGAGCCCGGGUAAGUGGAAAUAGUCUGCAUGCCGCCGGGCGCCAUGCCUGCAGGUCGACUCUAGAAAACAUG”, the binding signal (PUM1 PUF domain R6-PFE) was 2.11 log2 enrichment (interaction score).
In the case of “GGCUAGAACUAGUGGAUCCCCCGGCGCCCGGCGGCUCGAGCCCGGGUAAGUGUAAGUAGUCUGCAUGCCGCCGGGCGCCAUGCCUGCAGGUCGACUCUAGAAAACAUG”, the binding signal (PUM1 PUF domain R3-WWD) is reported as 5.41 log2 enrichment (interaction score).
With “GGCUAGAACUAGUGGAUCCCCCGGCGCCCGGCGGCUCGAGCCCGGGUAAGUGUAUAUAGUCUGCAUGCCGCCGGGCGCCAUGCCUGCAGGUCGACUCUAGAAAACAUG” the binding signal (PUM1 PUF domain R4-QFL) was 4.92 log2 enrichment (interaction score) and the binding signal (PUM1 PUF domain R4-SNA) was 4.15 log2 enrichment (interaction score).
For “GGCUAGAACUAGUGGAUCCCCCGGCGCCCGGCGGCUCGAGCCCGGGUAAGUGUCAAUAGUCUGCAUGCCGCCGGGCGCCAUGCCUGCAGGUCGACUCUAGAAAACAUG”, the binding signal (PUM1 PUF domain R5-RHL) was 5.23 log2 enrichment (interaction score), the binding signal (PUM1 PUF domain R5-HRE) was 4.28 log2 enrichment (interaction score) and the binding signal (PUM1 PUF domain R5-KGK) was 4.24 log2 enrichment (interaction score). The binding signal (PUM1 PUF domain R5-KSI) was 3.85 log2 enrichment (interaction score), the binding signal (PUM1 PUF domain R5-KFR) was 5.4 log2 enrichment (interaction score) and the binding signal (PUM1 PUF domain R5-DYD) was 5.78 log2 enrichment (interaction score).
